Laboratory results: PubChem BioAssay AID1159580 (chemical genetic matrix, 2015)
“And” between values parts separate entries of the source, which are not always exact repeats. Equal values may be shown once. Screen size: about 5,500 compounds; about 2,000 (36%) were called active. Inconclusive results (about 18%) are left out. No stated cut-off is given here; in the data, active means normalized growth mostly below about 0.91 (no sharp cut-off); inconclusive means no clear call, values can overlap the other calls; inactive means mostly above about 0.92. This is one part of the list.

Assay: chemical genetic growth profiling, strain panel (AID 1159580);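 further: tested at 20 µM; growth read once vehicle control cultures reached saturation at 30 °C; 1 = growth at the plate median or of vehicle wells; lower values mean less growth of the strain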
Details: S. cerevisiae deletion strains, growth OD

Measured: normalized growth

NNc1nncc2ccccc12
inactive: locus YAL013W, strain DEP1, hits give low values 1.01 | locus YAL021C, strain ccr4, hits give low values 0.991 | locus YAL026C, strain drs2, hits give low values 0.973 | locus YAL030W, strain snc1, hits give low values 1 | locus YAL040C, strain CLN3, hits give low values 0.995 | locus YBL061C, strain skt5, hits give low values 0.993 | locus YBR009C, strain hhf1, hits give low values 0.983 | locus YBR021W, strain FUR4, hits give low values 0.973 | locus YBR023C, strain chs3, hits give low values 0.986 | locus YBR171W, strain sec66, hits give low values 0.997 | locus YBR229C, strain ROT2, hits give low values 1.01 | locus YBR231C, strain swc5, hits give low values 0.981 | locus YBR279W, strain paf1, hits give low values 0.996 | locus YCL011C, strain gbp2, hits give low values 0.973 | locus YCL016C, strain dcc1, hits give low values 0.969 | locus YCL029C, strain bik1, hits give low values 1 | locus YCL061C, strain MRC1 (second series), hits give low values 1 | locus YCL061C, strain MRC1, hits give low values 0.988 | locus YCL069W, strain vba3, hits give low values 1 | locus YCR088W, strain abp1, hits give low values 0.999 | locus YDL005C, strain med2, hits give low values 0.992 | locus YDL035C, strain GPR1, hits give low values 1.02 | locus YDL040C, strain nat1, hits give low values 1.01 | locus YDL074C, strain BRE1, hits give low values 0.997 | locus YDL101C, strain DUN1, hits give low values 1 | locus YDL134C, strain PPH21, hits give low values 1.01 | locus YDL185W, strain tfp1, hits give low values 0.999 | locus YDL192W, strain arf1, hits give low values 0.999 | locus YDR001C, strain nth1, hits give low values 0.997 | locus YDR069C, strain doa4, hits give low values 1.02 | locus YDR101C, strain arx1, hits give low values 1.01 | locus YDR137W, strain rgp1, hits give low values 1.02 | locus YDR150W, strain NUM1, hits give low values 1 | locus YDR159W, strain sac3, hits give low values 1.03 | locus YDR162C, strain NBP2, hits give low values 1.01 | locus YDR195W, strain ref2 1.06 | locus YDR297W, strain sur2, hits give low values 1.02 | locus YDR318W, strain mcm21, hits give low values 0.984 | locus YDR334W, strain swr1, hits give low values 0.986 | locus YDR335W, strain msn5, hits give low values 1.02 | locus YDR363W, strain ESC2, hits give low values 0.997 | locus YDR388W, hits give low values 0.993 | locus YDR392W, strain spt3, hits give low values 0.878 | locus YDR502C, strain sam2, hits give low values 0.986 | locus YEL003W, strain gim4, hits give low values 0.989 | locus YEL037C, strain rad23, hits give low values 1 | locus YEL061C, strain CIN8 (second series), hits give low values 1 | locus YEL061C, strain CIN8, hits give low values 1 | locus YER002W, strain NOP16, hits give low values 0.995 | locus YER015W, strain faa2, hits give low values 0.978 | locus YER016W, strain bim1, hits give low values 1 | locus YER110C, hits give low values 0.993 | locus YER111C, strain swi4, hits give low values 0.986 | locus YER155C, strain BEM2 (second series), hits give low values 0.947 | locus YER155C, strain BEM2, hits give low values 1.02 | locus YER167W, strain BCK2, hits give low values 1.01 | locus YFR010W, strain ubp6, hits give low values 0.985 | locus YGL078C, strain dbp3, hits give low values 0.999 | locus YGL086W, strain mad1, hits give low values 0.996 | locus YGL167C, strain pmr1, hits give low values 0.995 | locus YGL173C, strain kem1, hits give low values 0.99 | locus YGL227W, strain vid30, hits give low values 0.999 | locus YGL240W, strain doc1, hits give low values 1 | locus YGL248W, strain PDE1, hits give low values 0.99 | locus YGL253W, strain hxk2, hits give low values 1.01 | locus YGR135W, strain pre9, hits give low values 0.96 | locus YGR252W, strain gcn5, hits give low values 0.941 | locus YHR013C, strain ard1, hits give low values 0.986 | locus YHR027C, strain rpn1, hits give low values 1 | locus YHR030C, strain SLT2, hits give low values 1 and 1.02 | locus YHR079C, strain IRE1 (second series), hits give low values 0.993 | locus YHR079C, strain IRE1, hits give low values 1.01 | locus YHR094C, strain hxt1, hits give low values 0.997 | locus YHR129C, strain ARP1, hits give low values 0.997 | locus YHR142W, strain chs7, hits give low values 0.997 | locus YHR200W, strain rpn10, hits give low values 0.997 | locus YIL066C, strain RNR3, hits give low values 1 | locus YIL073C, strain SPO22, hits give low values 0.992 | locus YIL125W, strain kgd1, hits give low values 1.01 | locus YIR030C, strain dcg1, hits give low values 0.996 | locus YJL092W, strain hpr5, hits give low values 0.988 | locus YJL095W, strain BCK1 (second series), hits give low values 0.999 | locus YJL095W, strain BCK1, hits give low values 0.971 and 0.995 | locus YJL115W, strain asf1, hits give low values 0.996 | locus YJL129C, strain trk1, hits give low values 0.994 | locus YJL134W, strain LCB3, hits give low values 1 | locus YJL154C, strain vps35, hits give low values 0.998 | locus YJL164C, strain tpk1, hits give low values 0.993 | locus YJL166W, strain qcr8, hits give low values 1 | locus YJL168C, strain set2, hits give low values 0.989 | locus YJL187C, strain SWE1 (second series), hits give low values 1 | locus YJL187C, strain SWE1, hits give low values 1.01 | locus YJR043C, strain POL32, hits give low values 1
